PubChem BioAssay AID2417 (National Center for Advancing Translational Sciences (NCATS), 2010)
Out of some 140,000 compounds screened, about 4,300 (3.1%) were called active. Not shown: some 21% with an inconclusive outcome. The list comes from a sample in which actives are over-represented; it also holds similar structures and randomly drawn compounds. A number with no mark means an inactive call.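 How the source made its calls: active means readout at or below -70, meaning at least 70% loss of cells showing the perinucleolar compartment, a nuclear body marking cancer cells; inconclusive means readout between -30 and a set limit; inactive means the rest.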

Assay: High Content Assay for Compounds that inhibit the Assembly of the Perinucleolar Compartment;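 further: plate controls were DMSO wells for no effect and camptothecin positive control wells for full effect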
Settings: PC3M PTB-GFP, PNC prevalence imaging, 16 h; at 10 µM; active compounds read low
In short: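 Compounds are pinned in duplicate onto adhered PC3M cells stably expressing GFP-tagged PTB and incubated 16 h at 37 C. Cells are then fixed, nuclei stained with Hoechst, and PNC-positive cells counted.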

Compound	activity change (PNC), negative = inhibition
Cc1cc(C)c(C#N)c(SCC(=O)NN2CC(=O)N(c3ccccc3F)CC2=O)n1	43.3%
CCN(CC)CCNC(=O)Cn1cnc2sc(C)c(S(=O)(=O)N3CCOCC3)c2c1=O	-100% (active)
COc1cc(OC)cc(C(=O)NCCSCc2ccco2)c1	-94.6% (active)
Cc1cc(Cl)c(S(=O)(=O)N(C)C)cc1OCC(N)=O	-29.4%
CC(C)(C)NC(=O)c1cccc(NC(=O)Cc2ccc(Br)cc2)c1	-14.3%
COC(=O)c1ccccc1NS(=O)(=O)c1ccc2[nH]c(=O)[nH]c2c1	-18.2%
COc1ccc(NC(=O)c2ccc(OC)cc2)cc1	29.1%
CCOc1ccc(N2C(=O)/C(=C/c3ccc(C)o3)N(C)C2=S)cc1	15.7%
C[C@@H](O)c1nc2ccccc2n1N	-14.7%
COC(C(=O)Nc1ccc(C(C)=O)cc1)c1ccccc1 (stereo unspecified)	-124% (active)
Cn1nnnc1SCC(=O)Nc1ccccc1C(=O)NC1CC1	-17.1%
O=C(Nc1ccc2c(c1)OCCO2)c1ccncc1	-27.2%
COc1ccc(S(=O)(=O)N2CCCCC2)cc1Br	-11%
O=C1/C(=C\c2ccccc2Cl)SC(=S)N1CCC(=O)N1CCCc2ccccc21	47.3%
COc1ccc(NC(C(=O)Nc2cccc(C(C)=O)c2)c2ccccc2)cc1 (stereo unspecified)	18.3%
CCOC(=O)c1nnn(-c2nonc2-n2cccc2)c1CN1CCC(C(=O)OCC)CC1	10.9%
O=C(NC1CCN(Cc2ccccc2)CC1)c1c(F)cccc1F	-1.56%
COc1cccc(NC(=O)CN(C)S(=O)(=O)c2ccc(C)cc2)c1	-3.49%
OC(COCc1ccco1)CN1CCN(c2ccccc2)CC1 (stereo unspecified)	-85.3% (active)
O=C(O)c1cccc(N=NN2CCCCCC2)c1	12.1%
Cc1ccsc1C(=O)N/N=C/c1ccc([N+](=O)[O-])cc1	-4.41%
COC(=O)C1=C(C)N(C)C(=S)NC1c1ccccc1 (stereo unspecified)	-28.4%
Cc1nc(CNS(=O)(=O)c2cccnc2)cs1	14.3%

Compound	activity change (PNC), negative = inhibition
Cc1ccc2c(c1)C1CN(C)CCC1N2C(=O)c1ccccc1NS(=O)(=O)c1ccc(F)cc1C (stereo unspecified)	-99.6% (active)
CC1(C)CC(=O)C(N=Nc2ccc(S(=O)(=O)N3CCCCCC3)cc2)=C(O)C1	24.1%
COC(=O)c1ccc(NC(=O)CSc2nnc(-c3ccncc3)n2C)cc1	-12.9%
O=C(NC(CC(=O)N1CCN(c2ccccc2)CC1)c1ccccc1)c1ccccc1Cl (stereo unspecified)	-9.01%
CC1(C)CC(=O)NC=C(c2ccccc2)C1	20.5%
Cc1csc(=NC(=O)c2ccccc2)n1CCO	-9.41%
O=C(c1cccc(C(=O)N2CCc3ccccc32)n1)N1CCc2ccccc21	8.65%
CN(C)c1ccc(/C=N/N(Cc2ccccc2)c2ccccc2)cc1	-6.4%
Cc1ccccc1C1=NC(C(F)(F)F)(C(F)(F)F)c2c(n(-c3ccc(F)cc3)c(=O)[nH]c2=O)N1	-9.65%
CCNc1nc(NC(C)C)nc(OCCOC(=O)c2ccccc2)n1	-100% (active)
N#CCOc1ccc(C2=NO[C@@H]3[C@@H]4C[C@@H]([C@H]5C(=O)N(c6ccc7c(c6)OCO7)C(=O)[C@@H]45)[C@H]23)cc1	-91.1% (active)
Cc1ccc(NC(=O)c2cccs2)cc1S(=O)(=O)N(C)C	22.8%
Cc1c(C(=O)N2CCOCC2)[nH]c2ccc(OCc3ccccc3)cc12	-12.2%
O=C(COc1ccc(Cl)cc1)N1CCN(S(=O)(=O)c2ccc(Cl)cc2)CC1	-28.2%
Cc1cc(C)nc(N(C#N)CC(=O)Nc2ccccc2)n1	-18.1%
CCc1cccc(CC)c1NC(=O)COc1ccccc1C(=O)c1cc(C#N)c(=O)n(C2CCCCC2)c1	-12.2%
COc1cc(C)nc(N2CCCC(C(=O)NCC(C)C)C2)n1 (stereo unspecified)	-100% (active)
CCOc1ccccc1N1CCN(C(=S)Nc2ccc(S(N)(=O)=O)cc2)CC1	-28.8%
CC(Sc1nc(-c2ccccc2)cc(C(F)(F)F)n1)C(=O)Nc1ccc2c(c1)OCO2 (stereo unspecified)	-18%
O=C(Cn1cc(C(F)(F)F)ccc1=O)N/N=C/c1ccc(Cl)cc1Cl	32%
Cc1cc(C(=O)N/N=C/c2cc([N+](=O)[O-])cc(C)c2O)n[nH]1	-128% (active)
CC(CC(=O)N1CCN(c2ccccc2)CC1)c1ccccc1 (stereo unspecified)	-11.1%
COc1ccc(N(C(=O)c2ccc(C)cc2)S(=O)(=O)c2cccs2)cc1	19.1%

Compound	activity change (PNC), negative = inhibition
CC(C)CNC(=S)NNC(=O)c1nn(C)cc1Cl	-100% (active)
CCOc1ccc(S(=O)(=O)N(CC(=O)NCC(F)(F)F)Cc2ccco2)cc1	52.1%
CCOc1ccc2nc(Nc3nc4ccc(NC(C)=O)cc4s3)sc2c1	10%
O=C(Nc1ccc([N+](=O)[O-])cc1)C1(c2ccccc2)CCOCC1	5.8%
CNC(=O)NC(=O)C(OC(=O)c1cccc(S(=O)(=O)N2CCCCC2)c1)c1ccccc1 (stereo unspecified)	-3.58%
O=C(Nc1cccc(Cl)c1)Nc1ccccc1NS(=O)(=O)c1cccs1	-1.43%
Cc1nc(CNS(=O)(=O)c2ccc(Oc3ccccc3)cc2)cs1	-83.2% (active)
Clc1ccc(CSc2nnc(/C=C/c3ccccc3)o2)c(Cl)c1	-87.5% (active)
COc1ccc(Br)cc1C(=O)Nc1cccc(C)c1C	-16.5%
CC(=O)NCCC(=O)Nc1nc(C)c(Cc2ccc3c(c2)OCO3)s1	32.2%
COc1ccc(/C=C/C(=O)NC(=S)NN2CCCCC2c2cccnc2)cc1 (stereo unspecified)	-29.3%
COCCn1c(=O)[nH]c(=O)c2cc(C(=O)c3cc(OC)ccc3O)cnc21	-8.95%
CCOc1ccc(C(=O)Nc2nccs2)cc1[N+](=O)[O-]	8%
O=C(Nc1cc(C(F)(F)F)ccc1Cl)c1cc(C2CC2)on1	-19.5%
COc1ccc(NC(=O)c2nc(-n3nc(C)cc3C)ccc2Cl)cc1Cl	-28.2%
CC1CCN(c2ccc(C(=O)Nc3nnc(C4CC4)s3)cc2[N+](=O)[O-])CC1	-87.1% (active)
COc1cc2c(cc1OC)C(=O)NCC(C)(C)O2	47.7%
Cc1ccn(CC(=O)N2N=C(C(F)F)CC2(O)C(F)F)n1 (stereo unspecified)	3.67%
Cc1cc(F)ccc1S(=O)(=O)N1CCCOC1CNC(=O)C(=O)NCCC1=CCCCC1 (stereo unspecified)	14.2%
COc1ccc(N2C(=O)CC(N3CCC(C(N)=O)CC3)C2=O)cc1 (stereo unspecified)	19.9%
Cc1csc(=Nc2ccccc2)n1CCO	-25.4%
N#Cc1c(NC(=O)CCCN2C(=O)c3ccccc3C2=O)oc(-c2ccccc2)c1-c1ccccc1	-11.2%
c1ccc2cc3c(NCCN4CCOCC4)ccnc3cc2c1	-103% (active)

Compound	activity change (PNC), negative = inhibition
CCCCC(CC(C)O)c1n[nH]c(=S)n1-c1ccccc1 (stereo unspecified)	4.51%
Nc1cccc(CCc2nc3ccccc3[nH]2)c1	-19.2%
COc1ccc(S(=O)(=O)NC(CC(=O)NCc2ccccc2OC)c2ccco2)cc1 (stereo unspecified)	32.4%
COc1ccc(Nc2ncc(C(=O)N3CCN(c4ccccc4OC)CC3)c3ccccc23)cc1	37.3%
O=C(CSCc1ccc(Cl)cc1)N1CCCCC1	0.451%
CC(C)CCN1C(=O)c2ccc(C(=O)Nc3cccc(S(N)(=O)=O)c3)cc2C1=O	-6.14%
Cc1ccc(NC(=O)CN2CCC3(O)CCCCC3C2c2ccc3c(c2)OCO3)c(C)c1 (stereo unspecified)	-90% (active)
COc1ccc(C2CC(c3ccccc3)=NN2C(=O)c2ccc(Cl)c([N+](=O)[O-])c2)cc1 (stereo unspecified)	27.8%
COc1cc(/C=C/C(=O)OCC(=O)Nc2cccc(Oc3ccccc3)c2)ccc1O	-28.3%
c1ccc(-c2nnc(SCc3nc4ccccc4[nH]3)o2)cc1	25.5%
CCOc1ccc2[nH]c(=O)c(CN(Cc3nnnn3Cc3ccccc3)CC3CCCO3)cc2c1 (stereo unspecified)	-2.29%
CCOC(=O)C1=C(CSc2nnnn2C)N(C)C(=O)NC1c1ccccc1 (stereo unspecified)	19.9%
CC1(C)C(=O)Nc2ccccc2N1C(=O)COC(=O)Cn1cnc2ccccc2c1=O	-28.4%
COc1ccc(CC(=O)Nc2ccc(C(=O)NC(C)(C)C)cc2)cc1	-85% (active)
O=C(Nc1cccc2ccccc12)N1CCN(Cc2ccc3c(c2)OCO3)CC1	-95.4% (active)
CCn1c(=N)n(CC(=O)c2cccc(OC)c2)c2ccccc21	-117% (active)
O=C(O)CSCC(=O)Nc1cccc(C(F)(F)F)c1	-17.2%
CCCCc1nc(NCc2ccccc2)c(C#N)c2c1CCCC2	225%
Cc1ccc(C)c(S(=O)(=O)n2cnc3ccccc32)c1	-9%
CC1=C(C(=O)Nc2cc(C)ccn2)C(c2cnn(C)c2)C2=C(CC(c3ccccc3)CC2=O)N1 (stereo unspecified)	20.8%
CCCCN(CC)C(=S)Nc1ccc2nc3n(c(=O)c2c1)CCCCC3	41.2%
COc1ccc(OCCCON2C(=O)c3ccccc3C2=O)cc1	0.67%
